The full list was thinned out, with hits kept by preference.
HT1080NT lethal = qHTS for induction of synthetic lethality in tumor cells producing 2HG: qHTS for the HT-1080-NT fibrosarcoma cell line | HT-1080-NT fibrosarcoma viability, CellTiter-Glo ATP luminescence, 48 h | Potency, µM (titrated, usually from 46.1 µM), usual class: cytotoxic | 360,000 compounds, 1.6% hits | AID 686970, 2013;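 also: NT is the 2HG producing partner of a matched IDH1 knockdown line; nearly all actives have a fitted effect of over 55% in size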
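Read-out is CellTiter-Glo luminescence after 10 minutes at room temperature, following 48 hours' compound treatment of HT-1080-NT cells (750 cells/well, RPMI, 5% FBS, 37 degrees C).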
TDP1 cell noCPT = qHTS for Inhibitors of human tyrosyl-DNA phosphodiesterase 1 (TDP1): qHTS in cells in absence of CPT. DT40 Tdp1-/- hTDP1 cells, no CPT, ATP luminescence, 48 h. Potency, µM (doses to about 46.2 µM), most hits filed as inhibitors. 420,000 compounds, 15% hits. AID 686978, 2013; also: nearly all actives have a fitted effect of over 55% in size
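Compound effects on proliferation are scored in DT40 Tdp1-/-;hTDP1 cells in the absence of CPT. ATP levels (CellTiter-Glo luminescence) are recorded after a ≥48 hr, 37 °C incubation.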
ALOX12 inh = Primary qHTS assay for inhibitors of human arachidonate 12S-lipoxygenase (ALOX12): Round 2; purified 12hLO, xylenol orange hydroperoxide absorbance; Potency, µM (top dose mostly 108 µM), most hits filed as inhibitors; 580,000 compounds, 1.1% hits; Polyunsaturated fatty acid lipoxygenase ALOX12 (Homo sapiens), P18054; AID 1671190, 2021
Target sequence (P18054 whole entry, looked up): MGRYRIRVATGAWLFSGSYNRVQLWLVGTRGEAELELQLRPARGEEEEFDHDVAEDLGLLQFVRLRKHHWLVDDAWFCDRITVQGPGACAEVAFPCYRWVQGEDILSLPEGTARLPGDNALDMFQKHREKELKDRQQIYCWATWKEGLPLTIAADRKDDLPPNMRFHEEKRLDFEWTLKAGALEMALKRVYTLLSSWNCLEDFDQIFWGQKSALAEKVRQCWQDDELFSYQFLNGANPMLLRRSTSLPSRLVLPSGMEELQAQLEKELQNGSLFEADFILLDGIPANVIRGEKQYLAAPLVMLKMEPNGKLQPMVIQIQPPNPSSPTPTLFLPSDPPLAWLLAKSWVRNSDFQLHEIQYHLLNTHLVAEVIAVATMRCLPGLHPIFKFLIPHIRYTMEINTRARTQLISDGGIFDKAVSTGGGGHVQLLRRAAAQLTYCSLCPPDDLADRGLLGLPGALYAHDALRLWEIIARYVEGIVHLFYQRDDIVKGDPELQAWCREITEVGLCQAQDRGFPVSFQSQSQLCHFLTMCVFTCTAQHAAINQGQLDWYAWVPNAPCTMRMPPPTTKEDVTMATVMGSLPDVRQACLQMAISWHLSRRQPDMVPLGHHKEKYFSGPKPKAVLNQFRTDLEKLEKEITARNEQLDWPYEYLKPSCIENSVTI
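Hydroperoxide product was detected by ferrous iron/xylenol orange as the 573 to 405 nm absorbance ratio. Arachidonic acid at 40 uM (final) was turned over for 30 min at room temperature by 150 nM human 12hLO, pH 7.0 Hepes buffer, after 15 min compound preincubation.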
HT1080 IDH1KD tx = qHTS for induction of synthetic lethality in tumor cells producing 2HG: qHTS for the HT-1080-IDH1KD cell line; Potency, µM (doses to about 46.1 µM), most hits filed as cytotoxic; HT-1080 IDH1 knockdown viability, ATP luminescence, 48 h; 360,000 compounds, 2% hits; AID 686971, 2013
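Cytotoxicity counter-line: IDH1KD HT-1080, 48 h, CellTiter-Glo. Curves classed by r2, magnitude and activity.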
IL-1B inflam inh = qHTS for Inhibitors of Inflammasome Signaling: IL-1-beta AlphaLISA Primary Screen. 360,000 compounds, 4.7% hits. AID 743279, 2014. THP-1 LPS/ATP IL-1B secretion, AlphaLISA, 16 h; active compounds read low. activity change, % at 57.5 µM; in the data active = activity change below about -50%; inconclusive = mostly about -30% to -49%
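THP-1 cells pretreated 1 hr with compounds (up to 57.5 uM final), then stimulated with LPS (250 ng/mL final) plus ATP (1.25 mM final); secreted IL-1B measured by AlphaLISA after 16 hr, decreased signal indicating inhibition.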
DT40 TDP1 CPT = qHTS for Inhibitors of human tyrosyl-DNA phosphodiesterase 1 (TDP1): qHTS in cells in presence of CPT; chicken DT40 Tdp1-/-;hTDP1 cells + 20 nM CPT, ATP luminescence, 48 h; AID 686979, 2013; Potency, µM (titrated, usually from 46.2 µM), actives largely listed as inhibitors; 420,000 compounds, 12% hits; also: nearly all actives have a fitted effect of over 55% in size
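Chicken DT40 Tdp1-/- cells stably complemented with human TDP1 were seeded at 400 cells/well in medium containing 20 nM camptothecin, exposed to pin-transferred compounds, and grown at 37 °C for at least 48 hr. Viability was read as ATP luminescence.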
Numbers stand for hits; - = inactive; ? = inconclusive; . = not tested or not shown; [ ] = remark or other dose. Unless noted, calls follow the shape of the dose curve; as a rule, active = well fitted curve in the direction sought with a large enough effect; inconclusive = small, poorly fitted or top-dose-only effect, or another doubt; inactive = no such curve, though single readings can be large; an effect the other way counts as inactive or inconclusive.

SMILES	HT1080NT lethal	TDP1 cell noCPT	ALOX12 inh	HT1080 IDH1KD tx	IL-1B inflam inh	DT40 TDP1 CPT
CCc1nn(CCCC(=O)N2CCN(c3cc(Cl)ccc3C)CC2)c(=O)c2cc3occc3n12	.	23.1µM	-	.	.	?
COC(=O)N1CC2(Cc3ccccc3N(C(C)=O)C2)C1	.	.	-	.	.	.
COc1cccc(C(=O)Cn2c(=N)n(C)c3ccccc32)c1	?	21µM	-	?	-	13µM
CC(C)NC(=O)N1Cc2ccccc2OC2(CCN(C(=O)CCC(=O)O)CC2)C1	.	.	-[6.33 µM]	.	.	.
CCOC(=O)CCCNc1ccc([N+](=O)[O-])cc1[N+](=O)[O-]	-	-	-	?	-	-
Oc1ccc(Nc2nc3ccccc3nc2Nc2ccc(O)cc2)cc1	23µM	2.3µM	.	12µM	-	1.6µM
COCCN(CCOC)Cc1cc(=O)oc2cc(C)c(C)cc12	-	?	14µM	-	-	-
O=C(CSc1ncnc2ccccc12)Nc1ccc(Cl)cc1Cl	.	.	-	.	.	.
NC(c1ccccc1)c1csc(NC(=O)NCC2CCCCC2)n1 (stereo not drawn)	?	-	-	?	-	-
CCOc1ccc2c(c1)sc(N)[n+]2Cc1cc(C)cc2cccnc12	6.5µM	1µM	?	3.3µM	-92	1µM
COC(=O)[C@@]12C[C@@H](CC(=O)NCc3ccccc3)C(=O)N(Cc3ccco3)C1=CCC(C)(C)C2	-	?	-	-	-	18µM
COc1ccc(S(=O)(=O)N2CCCC2CNC(=O)C(=O)NCc2ccccc2)cc1 (stereo not drawn)	-	?	-	-	-	?
Cc1ccc(N2CCN(S(=O)(=O)N3CCCCC3)CC2)cc1Cl	-	?	-	-	-	?
O=C(CNC(=O)c1ccccc1)N=Nc1c(O)[nH]c2ccc(Br)cc12	-	-	?	-	-	?
COc1ccc(C)c2sc(=NC(=O)c3ccc(C(C)=O)cc3)n(C)c12	-	?	-	-	-	14.6µM
COc1cc(Cl)ccc1OCc1cc(C(=O)N2C[C@]3(C)C[C@H]2CC(C)(C)C3)no1	-	16µM	-	-	-	?
CCCCN(C)C(=O)c1ccc2nc(C)c(C)nc2c1	.	.	-	.	.	.
CCCS(=O)(=O)NC(=O)C1(C)CCN(C(=O)c2ccc(F)c(Cl)c2)C1 (stereo not drawn)	?	-	?	-	-	-
CC1=NS(=O)(=O)N(C)C=C1C(=O)OCc1nc(-c2ccc(Br)cc2)no1	.	.	-	.	.	.
O=C(N[C@@H](Cc1c[nH]c2ccccc12)C(=O)O)c1ccc(Cl)cc1	-	-	-	-	-	-
O=C(Nc1ccccc1)Nc1ccc(Br)c(Cl)c1	-	16µM	-	-	?	?
CCOC(=O)c1ccc(S(=O)(=O)N2CCN(C(=O)c3cccc(S(=O)(=O)N4CC(C)OC(C)C4)c3)CC2)cc1 (stereo not drawn)	-	9.2µM	-	-	-	16µM
CC(=O)Nc1cccc(NC(=O)C(=O)NCCc2sc(-c3ccccc3)nc2C)c1	.	1.2µM	?	.	.	1.5µM
COC(=O)CNC(=O)C12CC3CC(C1)CC(c1ccccc1)(C3)C2	.	.	-	.	.	.
CC1=NN(c2ccccc2C(=O)O)C(=O)C1N=Nc1ccccc1 (stereo not drawn)	-	20.6µM	-	-	-	13µM
SMILES	HT1080NT lethal	TDP1 cell noCPT	ALOX12 inh	HT1080 IDH1KD tx	IL-1B inflam inh	DT40 TDP1 CPT
CC(C)Nc1nc(N)c(C(=O)C23CC4CC(CC(C4)C2)C3)s1	-	?	?	-	-	21µM
Cc1nc(-c2ccccc2)sc1-c1ccc(SCC(=O)Nc2cccc(C(F)(F)F)c2)nn1	.	-	-	.	.	?
CC(=O)C1=C(c2ccc(Cl)cc2)N(C(C)=O)n2c(nnc2C2CCCCC2)S1	.	?	?	.	.	13µM
Cc1cccc(NC(=O)c2c([N+](=O)[O-])c(C(C)(C)C)nn2C)c1	-	-	-	-	-	-
CN1CCN(C(=O)c2cccc(-c3cnc4cnc(-c5ccccc5Oc5ccccc5)cn34)c2)CC1	?	13µM	-	23.1µM	-57.1	18.4µM
CS(=O)(=O)N1CCc2cc(C(=O)N3CCN(c4ccccc4F)CC3)ccc21	-	?	?	-	-	?
Cc1cc(SCC(=O)NC(N)=O)nc2ccccc12	.	.	-	.	.	.
CCN(Cc1ccccc1)S(=O)(=O)c1ccc(C(=O)N(CCCN(C)C)c2nc3cc(OC)ccc3s2)cc1	?	23.1µM	?	?	-100.3	?
CCCCC(=O)NC(=S)Nc1cccc(NC(=O)c2ccccc2)c1	-	23µM	-	?	?	?
Cc1ccc(CCc2nnc(SCC(=O)Nc3cccc(Cl)c3)n2-c2ccccc2)o1	-	13µM	-	-	-	?
NC(N)=Nc1nc2ccc([N+](=O)[O-])cc2[nH]1	-	29.1µM	-	-	?	-
COc1cc(CN2C[C@@H](CO)O[C@@H](n3cnc4c(N5CCN(c6ccccc6)CC5)ncnc43)C2)cc(OC)c1OC	-	14.6µM	-	-	-	18.4µM
CN(C)c1nc(OCCNC(=O)Nc2ccccc2)nc(N2CCOCC2)n1	-	-	-	-	-	23.1µM
CCc1ccc(S(=O)(=O)Nc2ccc(-c3ccc(N4CCCC4)nn3)cc2)cc1	.	-	-	.	.	-
O=C(NC1CCCCNC1=O)c1ccc2c(c1)OCCCO2 (stereo not drawn)	.	.	-	.	.	.
CCCCOCCN(C)CC(=O)NCCCOC	.	.	-	.	.	.
COc1ccc(-c2nc(-c3ccccc3)nc3c2CN(C(=O)Cc2ccccn2)CC3)cc1	.	.	-	.	.	.
COc1ccc(-c2csc(N(CCCN(C)C)C(=O)c3ccc(Br)cc3)n2)cc1	20.6µM	20.6µM	-	20.6µM	-76.2	20.6µM
CCNC(c1ccccc1)c1ccccc1	.	.	-	.	.	.
CC(C)c1cc(=O)oc2cc(OCC(=O)Nc3ccc(C(N)=O)cc3)ccc12	.	.	-	.	.	.
COc1ccccc1C(CNc1ccc(S(=O)(=O)N2CCCC2)cc1[N+](=O)[O-])N(C)C (stereo not drawn)	?	?	-	-	?	13µM
CC1CCN(c2nnc(-n3cccc3CN3CCN(C4CCCCC4)CC3)s2)CC1	.	.	-	.	.	.
O=C(Nc1ccc(C(=O)N2CCC(O)(c3ccc(Cl)c(C(F)(F)F)c3)CC2)cc1)c1ccc(Br)o1	-	18µM	?	-	-61	?
c1ccc2c(N3CCC3)nc(-c3ccncc3)nc2c1	.	.	-	.	.	.
COc1cc(CNC(=O)c2ccc3c(c2)N(C)C2CCCN2C3=O)cc(OC)c1 (stereo not drawn)	.	.	-	.	.	.
CC(=O)N1Cc2cc(C(=O)NCC(F)(F)F)nc(-c3cccc(-c4cccnc4)c3)c2[C@@H]1CCO	?	5.8µM	-	6.51µM	-	6.51µM
Cc1ccc(NC(=O)Nc2nc(-c3ccc(C)s3)cs2)cc1	-	11.6µM	-	-	-	?

Screening results (PubChem)
